# Laboratory results from PubChem BioAssay (NCATS).
# Results filed as inconclusive are left out. Active and inactive are the calls of the source. The call rests on the fitted dose curve; in most records, active means well fitted inhibition curve with a large enough effect; inconclusive means small, poorly fitted or top-dose-only effect; inactive means no such curve, though single readings can be large or run the other way.
# Assay: Primary qHTS for inhibitors of nuclear receptor binding SET domain protein 2 (NSD2) in an RCH-ACV wild type WT cells (2C) (AID 1645877); further: nearly all actives have a fitted effect of over 70% in size
# Conditions: RCH-ACV (leukaemia line) NSD2 WT (2C) viability, CellTiter-Glo, 72 h; series mostly up to 44.9 µM; activity change, negative = cell killing: at the top concentration
# On the % scale 0 is the no-effect control and ±100 the full control effect; potency means the concentration at half of the fitted maximal effect.
SMILES,"activity change, negative = cell killing",outcome,Potency
CC1=CC(=O)[C@]2(O[C@@H]3O[C@@H](C)[C@H](O)[C@@H](O)[C@H]3OC(=O)/C=C/c3ccccc3)C=CO[C@@H](O[C@@H]3O[C@H](CO)[C@@H](O)[C@H](O)[C@H]3O)[C@H]12,-15.2% [at 17.3 µM] (inactive),–,–
CC1(C)CC[C@]2(C(=O)O)CC[C@]3(C)C(=CCC4[C@@]5(C)CC[C@H](O[C@@H]6O[C@H](C(=O)O)[C@@H](O[C@@H]7OC[C@@H](O)[C@H](O)[C@H]7O)[C@H](O)[C@H]6O)C(C)(C)C5CC[C@]43C)C2C1O (some centres undefined),1.48% [at 17.3 µM] (inactive),–,–
O=C(OC[C@@]1(O)CO[C@@H](O[C@H]2[C@H](Oc3ccc(O)cc3)O[C@H](CO)[C@@H](O)[C@@H]2O)[C@@H]1O)c1ccc(O)cc1,3.94% [at 17.3 µM] (inactive),–,–
CC(=O)O[C@H]1CC[C@@]2(C)C(CC[C@@H](C)[C@]23Cc2c(O)cc4c(c2O3)CN([C@@H](CCC(=O)O)C(=O)O)C4=O)C1(C)C (some centres undefined),–,inactive [at 17.3 µM],–
COC(=O)C1=CO[C@@H](O[C@@H]2O[C@H](CO)[C@@H](O)[C@H](O)[C@H]2O)[C@@H]2[C@@](C)(O)[C@@H](OC(=O)/C=C/c3ccc(O)cc3)C[C@]12O,-16% [at 17.3 µM] (inactive),–,–
Cc1c(CN2CCN(C(=O)C(C)O)CC2)sc2c(N3CCOCC3)nc(-c3cnc(N)nc3)nc12 (centres undefined),–,–,45.9 nM (active)
O=C(c1cn(Cc2cncn2Cc2ccc(Br)cc2)cc1-c1cccc2ccccc12)N1CCOCC1,–,–,1150 nM (active)
CN[C@@H]1[C@H](O[C@H]2[C@H](O[C@@H]3[C@@H](O)[C@H](O)[C@@H](N=C(N)N)[C@H](O)[C@H]3N=C(N)N)O[C@@H](C)[C@]2(O)C=O)O[C@@H](CO)[C@H](O)[C@H]1O,–,–,inactive
CO[C@@H](C)Cn1c(=O)n(C)c2cnc3ccc(-c4cncc(C(C)(C)O)c4)cc3c21,–,–,166 nM (active)
O=C(NCc1ccc(S(=O)(=O)c2cc(F)cc(F)c2)cc1)c1ccc2nccn2c1,-94.9% (inactive),–,–
C[C@H]1CC[C@@H]2N(C1)C[C@@H]1[C@H]([C@@H](O)[C@H](O)[C@]3(O)[C@H]1C[C@@]14OC5(O)[C@@H](C[C@@H](O)[C@@H]31)[C@]4(C)CC[C@@H]5O)[C@]2(C)O,-1.51% [at 17.3 µM] (inactive),–,–
COC(=O)C1=COC(OC2OC(CO)C(O)C(O)C2O)C2C1C=CC2(O)CO (centres undefined),-5.8% [at 17.3 µM] (inactive),–,–
C=C(CO)C12OC1C1(C)C(=CC2=O)C(O)C(O)CC1C (centres undefined),-22.3% (inactive),–,–
CCOC(=O)c1cc(C#N)c(N2CCC(C(=O)NS(=O)(=O)Cc3ccccc3)CC2)nc1C,-14.8% (inactive),–,–
COc1cc(O)cc(C)c1C(=O)O[C@@H]1[C@H](O)[C@@H](CO)O[C@H]1n1ccc(=O)[nH]c1=O,-7.39% [at 17.3 µM] (inactive),–,–
CC1=CC(=O)C(=C(C)C)CC2C1CCC2(C)O (centres undefined),-12.1% (inactive),–,–
Cc1cc(Nc2ncc3cc(-c4c(Cl)cccc4Cl)c(=O)n(C)c3n2)ccc1F,–,–,817 nM (active)
CC(=O)N[C@@H](C(=O)O[C@H]1CCC(C)(C)[C@@H]2CCC3=C(COC3=O)[C@@]12C)C(C)C,-13.7% (inactive),–,–
CC[C@H](CO)Nc1nc(NCc2ccc(-c3ccccn3)cc2)c2ncn(C(C)C)c2n1,–,–,230 nM (active)
CC(C)(C)C(=O)CN1C(=O)[C@H](NC(=O)Nc2cccc(C(=O)O)c2)CN(C2CCCCC2)c2ccccc21,–,–,inactive

SMILES,"activity change, negative = cell killing",outcome,Potency
COc1cc(C2c3cc4c(c(O)c3CC(CO)C2C(=O)O)OCO4)cc(OC)c1O (centres undefined),–,–,2000 nM (active)
CCC(=O)O[C@H]1C(C)(C)[C@H]([C@@H](O)C(=O)OC)[C@]2(C)C(=O)[C@@]1(O)[C@H]1O[C@]13C1CC(=O)O[C@@H](c4ccoc4)[C@]1(C)CCC32 (some centres undefined),-18.9% [at 17.3 µM] (inactive),–,–
COc1cc(Br)c(S(=O)(=O)Nc2ccc(C(F)(F)F)c(O[C@@H]3CCN(C)C3)c2)cc1OC,-24.9% (inactive),–,–
CC1CCN(C(=O)CC#N)CC1N(C)c1ncnc2[nH]ccc12 (centres undefined),-18.4% (inactive),–,–
Cc1nc(NC(=O)N2CCCC2C(N)=O)sc1-c1csc(C(C)(C)C)n1 (centres undefined),–,–,4090 nM (active)
CC(C)[C@@H]1C(=O)N(S(C)(=O)=O)[C@@H]2CCN(C(=O)/C=C/CN3CCCCC3)[C@H]21,-2.16% (inactive),–,–
CC1(C)CC2C(O)c3cocc3CC(C)(O)C2C1 (centres undefined),-2.24% (inactive),–,–
C=CC1(C)CC(OC(=O)/C(C)=C\COC(C)=O)C(C(=C)C(=O)O)C(O)C1C(=C)CO (centres undefined),–,inactive [at 17.3 µM],–
O=C(O)C(O[C@@H]1O[C@H](CO[C@@H]2O[C@H](CO)[C@@H](O)[C@H](O)[C@H]2O)[C@@H](O)[C@H](O)[C@H]1O)c1ccccc1 (some centres undefined),2.17% [at 17.3 µM] (inactive),–,–
CC(C)Oc1ccc(C(=O)NC(CNC(=O)CN(C)C)Cc2ccc(-c3cn4cccc(C(C)O)c4n3)cc2)cc1Cl (centres undefined),–,–,64.9 nM (active)
C=C[C@]1(C)C=C2CCC3C(C)(CCC[C@@]3(C)C(=O)O)C2CC1 (some centres undefined),–,inactive,–
C=C[C@@H]1[C@H](O[C@@H]2O[C@H](CO)[C@@H](O)[C@H](O)[C@H]2O)OC=C(C(=O)O)[C@H]1CCOC(=O)/C=C/c1ccc(O)c(O)c1,-15.8% [at 17.3 µM] (inactive),–,–
C/C(=C\CCC(C)CCO)C(=O)OC1(C)CCC2C(C(=O)O)=COC(OC3OC(CO)C(O)C(O)C3O)C21 (centres undefined),4.29% [at 17.3 µM] (inactive),–,–
CC1=C2C3OC(=O)C(C)C3(O)CCC2(C)CCC1O (centres undefined),-9.01% (inactive),–,–
CC(=O)O[C@]1(C(C)=O)CC[C@H]2[C@@H]3C[C@H](C)C4=CC(=O)C=C[C@]4(C)[C@@]3(F)[C@@H](O)C[C@@]21C,–,–,12.9 nM (active)
COC(=O)CC(O)C1OC(c2ccccc2)C(O)C1O (centres undefined),-21.3% (inactive),–,–
C=CC(C)(CC/C=C(\C)C(=O)OC)OC1OC(COC(=O)CC(C)(O)CC(=O)O)C(OC2OC(CO)C(O)C(O)C2O)C(O)C1O (centres undefined),–,inactive [at 17.3 µM],–
COc1cccc2cc3c(c(O[C@@H]4O[C@H](CO[C@@H]5O[C@H](CO)[C@@H](O)[C@H](O)[C@H]5O)[C@@H](O)[C@H](O)[C@H]4O)c12)C(C)OC3=O (some centres undefined),-22.6% [at 17.3 µM] (inactive),–,–
C[C@@H]1CCC2C(C)(C)[C@H](O)CC[C@]2(C)[C@@]12Cc1c(O)cc3c(c1O2)CN([C@@H](CCC(=O)O)C(=O)O)C3=O (some centres undefined),–,inactive [at 17.3 µM],–
